Laboratory results taken from publication PMC5540273 (PLoS ONE, 2017).

What was measured:
Conditions in all cases: concentration: 1 μM, replicates: in singlicate; n = 1
SBK1 = tested on: SBK1
SGK2 = tested on: SGK2
SGK3 = tested on: SGK3
SGK = tested on: SGK
SIK2 = tested on: SIK2
SIK = tested on: SIK
SLK = tested on: SLK
SNARK = tested on: T1, SNARK
T1 construct: gene NUAK2

SNRK = tested on: SNRK
SRC = tested on: SRC
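Also: KINOMEscan kinase panel screen.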

Structure (SMILES)	%Inh (SBK1)	%Inh (SGK2)	%Inh (SGK3)	%Inh (SGK)	%Inh (SIK2)	%Inh (SIK)	%Inh (SLK)	%Inh (SNARK)	%Inh (SNRK)	%Inh (SRC)
C[C@H]1CC[C@@H](C(=O)Nc2ccccc2)CN1c1cc(-c2ccc3c(N)n[nH]c3c2)nc(N)n1 [GSK2283293]	9%	0%	7%	0%	0%	0%	0%	7%	0%	0%
CS(=O)(=O)CCNCc1nc(-c2ccc3ncnc(Nc4ccc(OCc5cccc(F)c5)c(Cl)c4)c3c2)cs1.Cl [GW583340]	0%	0%	0%	0%	0%	0%	20%	0%	0%	0%
Nc1n[nH]c2nnc(-c3ccccc3)cc12 [SB-517389]	10%	0%	19%	0%	0%	0%	0%	0%	2%	0%
CN1c2ccc(-c3ccc(C(=O)NCCO)cc3)cc2-c2[nH]ncc2S1(=O)=O	0%	23%	0%	10%	16%	16%	25%	0%	0%	46%
Cc1ccc(C)c(NC(=O)NCCNc2ccnc(Nc3ccc(F)cc3)n2)c1 [GSK1379878]	0%	0%	0%	0%	0%	0%	0%	0%	0%	0%
OCCOCCn1ccc2ncnc(Nc3ccc(Oc4cccc(Cl)c4)c(Cl)c3)c21	0%	0%	0%	0%	0%	0%	39%	0%	0%	0%
O=C(NCCCN1CCCC1=O)c1cnc(NCc2cc(Cl)ccc2Cl)nc1NC1CCNCC1	0%	0%	0%	0%	0%	7%	14%	0%	0%	0%
CC(C)(C)OC(=O)NC1CCCN(c2cc(-c3ccc4c(N)n[nH]c4c3)nc(N)n2)C1 (stereo not drawn) [GSK2286096]	15%	0%	44%	0%	0%	0%	0%	0%	3%	0%
O=C(Nc1ccccc1)Nc1ccc(Oc2ccc3nccn3n2)cc1	0%	0%	3%	0%	0%	0%	20%	0%	0%	0%
O=c1cc(N2CCOCC2)nc2n(Cc3cccc(Cl)c3)ccn12 [GSK2296823]	32%	0%	13%	0%	9%	0%	0%	0%	5%	2%
Fc1ccc(-c2ncn(CCCNCc3ccccc3)c2-c2ccncc2)cc1	0%	19%	0%	30%	0%	9%	35%	5%	5%	24%
O=C(c1ccc(-c2cc(-c3c[nH]nc3-c3ccccn3)ccn2)cc1)N1CCCC1 [GW792479]	0%	8%	0%	0%	12%	19%	3%	0%	0%	17%
Cl.c1ccc(Cn2ccc3cc(Nc4ncnc5ccccc45)ccc32)cc1 [GW275568]	0%	0%	46%	0%	2%	0%	32%	35%	14%	4%
CN1CCC(n2cnc(-c3ccc(F)cc3)c2-c2ccnc(NC3CCNCC3)n2)CC1 [SB-229482]	0%	87%	0%	0%	0%	12%	0%	0%	1%	0%
Cn1ccc2ncnc(Nc3ccc(Oc4cccc(Cl)c4)c(Cl)c3)c21	15%	11%	10%	0%	0%	37%	33%	13%	0%	12%
FC(F)(F)c1cc(Nc2nccc(-c3c(-c4ccc(Cl)cc4)nn4ncccc34)n2)ccc1Cl [GW829351]	0%	0%	0%	0%	0%	0%	0%	0%	0%	0%
COC(=O)c1c(-c2ccccc2)c2cc(Cl)ccc2c(=O)n1Cc1ccc(S(C)(=O)=O)cc1	0%	0%	9%	0%	9%	2%	19%	18%	0%	23%

Structure (SMILES)	%Inh (SBK1)	%Inh (SGK2)	%Inh (SGK3)	%Inh (SGK)	%Inh (SIK2)	%Inh (SIK)	%Inh (SLK)	%Inh (SNARK)	%Inh (SNRK)	%Inh (SRC)
Cl.Fc1ccccc1COc1ccc(Nc2ncnc3ccc(-c4nnc(C(F)(F)F)o4)cc23)cc1Cl [GW424170]	0%	0%	0%	0%	0%	1%	20%	0%	0%	0%
CNc1nccc(-c2c(-c3ccc(F)cc3)ncn2C2CCN(C)CC2)n1 [SB-222903]	0%	0%	0%	0%	17%	0%	0%	0%	0%	0%
Cc1cc(N2CCC(NS(=O)(=O)c3ccc(F)cc3)CC2)nc(Nc2cccc(C#N)c2)n1.O=C(O)C(F)(F)F [GSK1653537]	0%	0%	0%	0%	0%	0%	13%	0%	0%	5%
Cc1cccc(-c2nc(Nc3ccc4[nH]nnc4c3)c3ccccc3n2)n1 [GW867587]	0%	0%	0%	0%	0%	0%	0%	0%	0%	26%
Cl.O=S(=O)(c1cccc(F)c1)c1ccc(Nc2ncnc3cc(Br)sc23)cc1Cl [GSK306886]	0%	0%	6%	0%	0%	0%	8%	14%	0%	0%
N#Cc1ccc(Oc2ccc(Nc3ncnc4cc[nH]c34)cc2Cl)cc1	27%	34%	28%	31%	37%	0%	7%	24%	38%	3%
Cc1ccc(O)cc1Nc1cc(C(F)(F)F)nc2ccc(-c3ccncc3)cc12 [GW630823]	0%	3%	0%	14%	11%	4%	26%	0%	0%	18%
CNc1nccc(-c2c(-c3ccc(F)cc3)ncn2CCCN2CCOCC2)n1 [SB-222516]	0%	15%	44%	10%	0%	12%	5%	24%	18%	0%
Clc1cccc(-c2nc(Nc3ccncc3)c3ccccc3n2)c1 [GW873004]	0%	11%	0%	6%	0%	63%	43%	0%	0%	0%
Nc1nccc2scc(-c3ccc4c(c3)CCN4C(=O)Cc3cc(F)ccc3F)c12 [GSK2587663]	11%	0%	0%	0%	0%	0%	13%	0%	8%	0%
O=C(CCO)NCCn1ccc2ncnc(Nc3ccc(Oc4cccc(C(F)(F)F)c4)c(Cl)c3)c21	0%	0%	0%	0%	16%	10%	37%	0%	0%	0%
Fc1cccc(COc2ccc(Nc3ncnc4nn5ccccc5c34)cc2Cl)c1 [GW689066]	2%	0%	0%	0%	0%	0%	2%	0%	0%	0%
COc1ccc(Nc2nccc(N3CCC(NC(=O)c4cccc(NC(C)=O)c4)C3)n2)cc1 (stereo not drawn) [GSK1379732]	21%	3%	3%	15%	0%	0%	6%	3%	0%	0%
FC(F)(F)c1ccc(-c2nn3ncccc3c2-c2ccnc(Nc3cccc(C(F)(F)F)c3)n2)cc1 [GW828205]	0%	0%	18%	0%	0%	47%	21%	0%	0%	0%
CCn1c(-c2ccncc2)nc2cnccc21 [SB-735216]	20%	19%	28%	5%	0%	19%	8%	21%	17%	0%
Nc1nc(-c2ccc3c(N)n[nH]c3c2)cc(N2CCCCC2)n1 [GSK2228768]	3%	0%	0%	0%	0%	0%	5%	0%	0%	15%
